Data as given in PubChem BioAssay AID2129 (The Scripps Research Institute Molecular Screening Center, 2009).
Out of some 320,000 compounds screened, about 2,200 (0.69%) were called active.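 The calls were made as follows: active = inhibition above the mean of all tested compounds plus 3 SD, cutoff set per campaign (cut at about 30% in these data); inactive = the rest.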 What follows is part of a selection rich in actives, with near analogues and random picks from the rest.

The compounds below were run against Bcl-2-like protein 1 (Homo sapiens) (UniProt Q07817) (assay: Bcl-xL/Bim BH3 interaction blockers – biochemical, fluorescence polarization, HTS, primary screen (AID 2129;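 also: 0% = DMSO wells and 100% = unlabeled Bim-BH3 peptide competitor; inhibitors lower millipolarization by displacing the labeled peptide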)). Conditions: GST-Bcl-xL / FITC-Bim BH3 peptide fluorescence polarization; at 10.9 µM; active compounds read high.
Chain of Bcl-2-like protein 1 (Homo sapiens) (Q07817 whole entry, looked up): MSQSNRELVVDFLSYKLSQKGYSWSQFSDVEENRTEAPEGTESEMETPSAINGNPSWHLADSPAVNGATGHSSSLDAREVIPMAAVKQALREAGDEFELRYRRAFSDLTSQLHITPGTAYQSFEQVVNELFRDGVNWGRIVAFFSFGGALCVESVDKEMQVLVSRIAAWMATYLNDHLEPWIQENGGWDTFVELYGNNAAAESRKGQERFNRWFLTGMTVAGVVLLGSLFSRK

inhibition, inactive:
C=CCN(C(=O)Nc1ccc2oc(C)nc2c1)c1ccccc1 13.5%
COc1ccc(CCn2ccc(O)c(Cc3ccc(Cl)cc3Cl)c2=O)cc1OC 4.67%
COc1ccc(OCC(O)CN(C)C(=O)C(C)Oc2ccccc2)cc1 (stereo not drawn) -1.74%
COc1ccc(NC(=O)CN(C)C(=O)c2cc(-c3ccc(C)o3)nc3ccccc23)cc1 1.46%
Cc1ccccc1-n1c(SCC(=O)Nc2cccc3ccccc23)nc(O)cc1=O -0.46%
O=c1[nH]c(-c2ccccc2)c(-c2ccccc2)[nH]1 1.54%
CC(C)[C@@H](NC(=O)OC(C)(C)C)C(=O)NCC1CCC(C(=O)N[C@@H](Cc2ccccc2)C(=O)O)CC1 (stereo partly drawn) 7.31%
Cc1ccc(NC(=O)C2CC2c2ccccc2)cc1 (stereo not drawn) 2.22%
O=C1CCC(=O)N1CCOP1(=O)COc2ccccc2OC1 4.75%
CCOc1nc(OCC)nc(-n2cc(-c3ccccc3)nn2)n1 6.35%
O=C1c2ccccc2C(=O)c2c1cccc2N1CCN(C/C=C/c2ccccc2)CC1 20.9%
COC(=O)Cc1cc(=O)oc2c(C)c(O)ccc12 4.68%
NS(=O)(=O)c1ccc(NC(=O)COC(=O)c2cc3ccccc3oc2=O)cc1 3.99%
O=c1[nH]n2c(-c3ccccc3)nc(O)c2c2ccccc12 -0.91%
CC1(C)CCc2nc(SCc3ccccc3)c(C#N)cc2C1 4.14%
CCCn1c(C(C)Nc2nc(-c3ccc(C)cc3)cs2)nc2cc(Cl)c(N3CCCCC3)cc21 (stereo not drawn) 4.98%
CSCCC(NC(=O)c1ccco1)C(=O)OCC(=O)Nc1ncc(Cl)c(C)c1Cl (stereo not drawn) 17.7%
CC(=O)C1=C(C)NC(C)=C(C(C)=O)C1c1cn(-c2ccccc2)nc1-c1cccs1 -1.97%
O=C(NCCSCc1ccccc1)c1ccc(Cl)c(S(=O)(=O)N2CCOCC2)c1 1.38%
O=C(CNC(=O)c1ccccc1F)c1ccc(Br)cc1 -3.61%
O=C(CCCn1c(SCC(=O)c2ccccc2)nc2ccccc2c1=O)NCC1CCCO1 (stereo not drawn) -3.16%
CCCOCC(O)CC(CC)C(=O)NNC(=S)Nc1ccccc1 (stereo not drawn) 2.96%
C#CCOCCOCCOCCNc1nc(N2CCN(C(=O)C([C@@H](C)CC)n3cc(C(N)COC(=O)C(F)(F)F)nn3)CC2)nc(N2CCN(C(=O)[C@H](Cc3ccc(O)cc3)n3cc(C(N)[C@H](C)CC)nn3)CC2)n1 (stereo partly drawn) 14.5%
CCOC(=O)[C@@H]1[C@H]2COc3cc(OC)ccc3[C@@H]2N2C(=O)N(c3cccc(C)c3)C(=O)[C@@]12C 3.42%
Fc1ccccc1/C=N/Nc1cc(N2CCCCC2)ncn1 1.94%
Cc1ccc(NC(=O)CSCC(=O)N2CCOCC2)cc1 1.4%
CN1CCN(S(=O)(=O)c2cccc(C(=O)O)c2)CC1 6.51%
COc1ccc(CCn2c(=N)c(C(=O)NCC3CCCO3)cc3c(=O)n4cccc(C)c4nc32)cc1OC (stereo not drawn) 1.5%
Cc1ccc2c(Cl)c(C(=O)NCCCn3ccnc3)sc2c1 6.22%
O=C(N/N=C/c1sc(N2CCCCC2)nc1-c1cccs1)c1cccnc1 -12.1%
CCOc1ccc(C(=O)NC2CCN(C(=O)Nc3ccccc3OC)CC2)cc1 1.4%
CCn1c2c(c3ccc(OC)cc31)CCCC2=O 5.26%
C[n+]1ccccc1C1CCCC/C1=N\Nc1ccc([N+](=O)[O-])cc1[N+](=O)[O-] (stereo not drawn) -14.1%
O=C(C1=C(O)C(=O)N(Cc2ccccc2)C1c1cccnc1)c1ccco1 (stereo not drawn) 3.45%
CCN1C(=O)CS/C1=N\c1nccs1 1.94%
Cn1cccc1C(=O)NNC(=O)COc1ccc(Br)cc1 1.85%
CCOC(=O)N1CCN(Cc2nnc(-c3ccccc3Cl)o2)CC1 -2.11%
O=C(O)CC/C(=N\NC(=O)c1ccc(F)cc1)c1ccc(Br)cc1 2.98%
O=C1Nc2ccccc2/C1=C/c1ccnc2ccccc12 2.91%
O=c1c2cc(-c3ccccc3)sc2nc2n1N=C(c1cccs1)CS2 7.98%
CC1CC(c2ccccc2)n2nc(NC(=O)c3cccs3)nc2N1 (stereo not drawn) 3.43%
Cc1ccc(C)c(N2CCN(C(=O)CCCn3c(=O)c4cccn4c4cccnc43)CC2)c1 1.63%
COc1ccccc1C(=O)N/C(=C/c1ccc2c(c1)OCO2)C(=O)Nc1cccc(C(=O)O)c1 8.09%
COc1cc(C(=O)NCc2cc3cc(Cl)ccc3n2C)cc(OC)c1OC 1.45%
Cc1nn2c(c1-c1ccccc1)N=C(c1ccco1)CC2c1ccccc1 (stereo not drawn) 3.95%
CCOC(=O)c1cc2c(=O)n3ccccc3nc2n(CC(C)C)c1=NC(=O)c1c(-c2c(F)cccc2Cl)noc1C 3.3%
COC(=O)c1ccc(SCc2ccccc2)nc1 6.87%

inhibition, active:
Cc1cccn2c(=O)c3cc(C(=O)NCCN4CCOCC4)c(=N)n(Cc4cccnc4)c3nc12 48.6%
CCOC(=O)c1cc2n(c1N)-c1ccccc1C2=O 140%
Cc1cccn2c(=O)c3cc(C#N)c(=NC(=O)c4cccnc4)n(CC4CCCO4)c3nc12 (stereo not drawn) 47.4%
CN(CC(=O)Nc1ccc(Cl)c(C(F)(F)F)c1)C(=O)CCC(=O)c1ccccc1 45.3%
O=C(C[n+]1cc(Br)cc2ccccc21)c1ccc(F)cc1 62.8%
O=c1cc(CO)oc(C(Nc2cccc(C(F)(F)F)c2)c2ccccn2)c1O (stereo not drawn) 33.9%
CCCC1OC23CCCCC2C(C#N)(C#N)C1(C#N)C(=N)O3 (stereo not drawn) 82.8%
Cc1ccc2nc(COc3ccc(N(C)S(=O)(=O)c4ccccc4)cc3)cc(=O)n2c1 36.5%
CC(C)c1ccc(NC(=S)NNc2ccc(Cl)c(C(=O)O)c2)cc1 115%
O=[N+]([O-])c1c(NCCO)cc(Sc2nc3ccccc3s2)c2nonc12 38.8%
COc1ccc2nc(N3CCCC(O)C3)c(C#N)cc2c1 (stereo not drawn) 32%
